Experimental data: the supplement of paper PMC6555819

Legend:
Experiment in all cases: PBM binding z-score (relative to random genomic background probes); higher = stronger binding; sequences stand for … in GC…GCGATTGACAGCGTAGAATGAAGG
[1] = system: FXR:RXRa (NR concentration 270 nM, RXRa partner concentration 90 nM)
Summary of the method: (§1)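 Scanned fluorescence from custom Agilent 4×180K protein-binding microarrays was regression-normalized. Binding z-scores use random background probes as reference. Ligand-free nuclear receptor dimers were incubated on the arrays for 1 h and detected with antibodies against each partner (one per run).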

[2] = system: LXRa:RXRa (NR concentration 270 nM, RXRa partner concentration 90 nM)
Summary of the method: as §1

[3] = system: LXRa homodimer (NR concentration 270 nM)
Summary of the method: as §1

[4] = system: LXRb:RXRa (NR concentration 270 nM, RXRa partner concentration 90 nM)
Summary of the method: as §1

[5] = system: LXRb homodimer (NR concentration 270 nM)
Summary of the method: as §1

[6] = system: PPARa:RXRa (NR concentration 270 nM, RXRa partner concentration 90 nM)
Summary of the method: as §1

[7] = system: PPARg:RXRa (NR concentration 180 nM, RXRa partner concentration 90 nM)
Summary of the method: as §1

[8] = system: PPARg:RXRa 270nM:90nM, anti-RXR (NR concentration 270 nM, RXRa partner concentration 90 nM)
Summary of the method: as §1

[9] = system: PPARg:RXRa 30nM:10nM, anti-RXR (NR concentration 30 nM, RXRa partner concentration 10 nM)
Summary of the method: as §1

[10] = system: PPARg:RXRa 90nM:30nM, anti-RXR (NR concentration 90 nM, RXRa partner concentration 30 nM)
Summary of the method: as §1

[11] = system: PPARg:RXRa DBDmut IVT, anti-RXR (DBD mutation: RXRa K156A/R161A, NR concentration 270 nM, RXRa partner concentration 90 nM)
Summary of the method: as §1

[12] = system: PPARg:RXRa IVT, anti-PPARg (NR concentration 270 nM, RXRa partner concentration 90 nM)
Summary of the method: as §1

[13] = system: PPARg DBDmut:RXRa IVT, anti-PPARg (DBD mutation: PPARg1 K132A/R137A, NR concentration 270 nM, RXRa partner concentration 90 nM)
Summary of the method: as §1

[14] = system: PPARg DBDmut IVT, anti-PPARg (DBD mutation: PPARg1 K132A/R137A, NR concentration 270 nM)
Summary of the method: as §1

[15] = system: PPARg homodimer (NR concentration 180 nM)
Summary of the method: as §1

[16] = system: PXR:RXRa (NR concentration 270 nM, RXRa partner concentration 90 nM)
Summary of the method: as §1

[17] = system: PXR homodimer (NR concentration 270 nM)
Summary of the method: as §1

[18] = system: RARa:RXR (NR concentration 270 nM, RXRa partner concentration 90 nM)
Summary of the method: as §1

[19] = system: RARa homodimer (NR concentration 270 nM)
Summary of the method: as §1

[20] = system: RARb:RXRa (NR concentration 270 nM, RXRa partner concentration 90 nM)
Summary of the method: as §1

AATACAGGGTCATCGTAGGCCAGAGTGCGCACAG showed a PBM binding z-score [1] of 7.13, a PBM binding z-score [2] of 6.46 and a PBM binding z-score [3] of 2.47. It also gave a PBM binding z-score [4] of 4.75, a PBM binding z-score [5] of 1.07 and a PBM binding z-score [6] of 5.99. It also gave a PBM binding z-score [7] of 6.7, a PBM binding z-score [8] of 6.16 and a PBM binding z-score [9] of 2.72. The PBM binding z-score [10] was 4.73, the PBM binding z-score [11] was 2.61 and the PBM binding z-score [12] was 4.22. For the same sequence, the PBM binding z-score [13] was 1.07, the PBM binding z-score [14] was 1.13 and the PBM binding z-score [15] was 1.9. For the same sequence, the PBM binding z-score [16] was 4.97, the PBM binding z-score [17] was 0.782 and the PBM binding z-score [18] was 4.82. The PBM binding z-score [19] was 0.464 and the PBM binding z-score [20] was 4.48.
CCTACTGGGCCACGAAAGGTCATTGATTCAGTGA showed a PBM binding z-score [1] of 3.58, a PBM binding z-score [2] of 5.34 and a PBM binding z-score [3] of 4.9. It also gave a PBM binding z-score [4] of 4.15, a PBM binding z-score [5] of 0.552 and a PBM binding z-score [6] of 4.58. The PBM binding z-score [7] was 4.57, the PBM binding z-score [8] was 5.08 and the PBM binding z-score [9] was 2.53. For the same sequence, the PBM binding z-score [10] was 4.4, the PBM binding z-score [11] was 5.99 and the PBM binding z-score [12] was 5.95. It also gave a PBM binding z-score [13] of 0.883, a PBM binding z-score [14] of -0.339 and a PBM binding z-score [15] of 4.26. The PBM binding z-score [16] was 5.45, the PBM binding z-score [17] was 2.06 and the PBM binding z-score [18] was 5.9. For the same sequence, the PBM binding z-score [19] was 1.7 and the PBM binding z-score [20] was 4.
With GGAACGAGGGCTAAGTTGATAGCATCTGTCGACG the PBM binding z-score [1] was -0.545, the PBM binding z-score [2] was -0.626 and the PBM binding z-score [3] was -0.392. The PBM binding z-score [4] was -0.796, the PBM binding z-score [5] was -0.848 and the PBM binding z-score [6] was 0.746. It also gave a PBM binding z-score [7] of 1.37, a PBM binding z-score [8] of 2.81 and a PBM binding z-score [9] of 1.41. The PBM binding z-score [10] was 2.31, the PBM binding z-score [11] was 0.209 and the PBM binding z-score [12] was 0.114. For the same sequence, the PBM binding z-score [13] was 0.146, the PBM binding z-score [14] was -0.476 and the PBM binding z-score [15] was -0.2. The PBM binding z-score [16] was -0.47, the PBM binding z-score [17] was -0.382 and the PBM binding z-score [18] was -0.0692. The PBM binding z-score [19] was -0.234 and the PBM binding z-score [20] was 0.086.
ATCAAAAGGTCGACGAGGTGAGTATACACCGTTT showed a PBM binding z-score [1] of 4.64, a PBM binding z-score [2] of 3.46 and a PBM binding z-score [3] of 0.265. It also gave a PBM binding z-score [4] of 2.86, a PBM binding z-score [5] of 0.587 and a PBM binding z-score [6] of 4.82. The PBM binding z-score [7] was 3.29, the PBM binding z-score [8] was 3.63 and the PBM binding z-score [9] was 1.47. For the same sequence, the PBM binding z-score [10] was 2.53, the PBM binding z-score [11] was 0.837 and the PBM binding z-score [12] was 2.54. For the same sequence, the PBM binding z-score [13] was 1.44, the PBM binding z-score [14] was 1.18 and the PBM binding z-score [15] was 2.16. For the same sequence, the PBM binding z-score [16] was 3.22, the PBM binding z-score [17] was 0.528 and the PBM binding z-score [18] was 3.88. For the same sequence, the PBM binding z-score [19] was 1.22 and the PBM binding z-score [20] was 4.
CCTGCTAGGCCAATGGTCAGCTAAAGCAGCTCGC was tested, and the PBM binding z-score [1] was -0.614, the PBM binding z-score [2] was -0.503 and the PBM binding z-score [3] was -0.698. It also gave a PBM binding z-score [4] of -0.914, a PBM binding z-score [5] of -0.839 and a PBM binding z-score [6] of -0.216. It also gave a PBM binding z-score [7] of 0.706, a PBM binding z-score [8] of 2.33 and a PBM binding z-score [9] of 0.142. The PBM binding z-score [10] was 1.6, the PBM binding z-score [11] was 0.832 and the PBM binding z-score [12] was 0.413. For the same sequence, the PBM binding z-score [13] was -1.62, the PBM binding z-score [14] was -1.52 and the PBM binding z-score [15] was -0.65. For the same sequence, the PBM binding z-score [16] was -0.919, the PBM binding z-score [17] was -0.736 and the PBM binding z-score [18] was -0.768. The PBM binding z-score [19] was -0.677 and the PBM binding z-score [20] was 0.755.
For CCGACTGGGGCGGAAAGGTTACCATACCATCCGG, the PBM binding z-score [1] was 0.516, the PBM binding z-score [2] was 0.85 and the PBM binding z-score [3] was 0.0346. For the same sequence, the PBM binding z-score [4] was 1.23, the PBM binding z-score [5] was -0.589 and the PBM binding z-score [6] was 2.08. For the same sequence, the PBM binding z-score [7] was 1.41, the PBM binding z-score [8] was 2.7 and the PBM binding z-score [9] was 0.707. For the same sequence, the PBM binding z-score [10] was 1.99, the PBM binding z-score [11] was -0.0321 and the PBM binding z-score [12] was 0.59. The PBM binding z-score [13] was -0.91, the PBM binding z-score [14] was -0.926 and the PBM binding z-score [15] was 0.423. For the same sequence, the PBM binding z-score [16] was 1.17, the PBM binding z-score [17] was -0.39 and the PBM binding z-score [18] was 1.96. For the same sequence, the PBM binding z-score [19] was -0.133 and the PBM binding z-score [20] was 1.43.
CGAACTAGCTCATCCAGGACAGTGAATACATTGA showed a PBM binding z-score [1] of -0.123, a PBM binding z-score [2] of -0.399 and a PBM binding z-score [3] of 0.0441. The PBM binding z-score [4] was -0.293, the PBM binding z-score [5] was -0.166 and the PBM binding z-score [6] was -0.4. For the same sequence, the PBM binding z-score [7] was 0.522, the PBM binding z-score [8] was -0.572 and the PBM binding z-score [9] was 0.105. It also gave a PBM binding z-score [10] of 0.154, a PBM binding z-score [11] of 0.221 and a PBM binding z-score [12] of -0.126. For the same sequence, the PBM binding z-score [13] was -0.227, the PBM binding z-score [14] was 0.607 and the PBM binding z-score [15] was 0.205. The PBM binding z-score [16] was -0.344, the PBM binding z-score [17] was 0.167 and the PBM binding z-score [18] was -0.0855. The PBM binding z-score [19] was -0.0939 and the PBM binding z-score [20] was -0.208.
Sequence AGAACGAGGGCACGCTGAGTTGATATCAGAGTAG has a PBM binding z-score [1] of 0.635, a PBM binding z-score [2] of 0.337 and a PBM binding z-score [3] of -0.489. It also gave a PBM binding z-score [4] of -0.0642, a PBM binding z-score [5] of -0.77 and a PBM binding z-score [6] of 2.02. The PBM binding z-score [7] was 2.14, the PBM binding z-score [8] was 1.79 and the PBM binding z-score [9] was 0.489. For the same sequence, the PBM binding z-score [10] was 1.22, the PBM binding z-score [11] was 4.16 and the PBM binding z-score [12] was 3.89. For the same sequence, the PBM binding z-score [13] was 0.683, the PBM binding z-score [14] was -0.135 and the PBM binding z-score [15] was 0.168. It also gave a PBM binding z-score [16] of 1.44, a PBM binding z-score [17] of 0.106 and a PBM binding z-score [18] of 0.865. It also gave a PBM binding z-score [19] of -0.122 and a PBM binding z-score [20] of 2.5.
